Results from the supplement of paper PMC8728848.
About 410 targets per protein were measured; listed, in parts, are those with the strongest signals and a random draw of the rest.

How the values were obtained:
Experiment in all cases: glycan array binding signal (z-score within array); higher = stronger binding
Conditions in all cases: glycan notation: IUPAC condensed, linker removed
Fuc(a1-2)Gal = biological target: Fuc(a1-2)Gal
How it was run: (§1)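 Glycan array data came from 3228 arrays in the Consortium for Functional Glycomics database, and only arrays with an available protein sequence were kept. Glycan names were put into IUPAC-condensed notation, and columns mapping to the same glycan were averaged. The binding signal is a within-array Z-score, averaged across arrays of one protein sequence run at different concentrations or buffers and across linkers. A negative Z-score can be read as non-binding.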

[1] = biological target: Fuc(a1-2)Gal(b1-3)GlcNAc(b1-2)Man(a1-3)[Fuc(a1-2)Gal(b1-3)GlcNAc(b1-2)Man(a1-6)]Man(b1-4)GlcNAc(b1-4)GlcNAc
How it was run: as §1

[2] = biological target: Fuc(a1-2)Gal(b1-3)GlcNAc(b1-3)[Neu5Ac(a2-6)Gal(b1-4)GlcNAc(b1-6)]Gal(b1-4)Glc
How it was run: as §1

[3] = biological target: Fuc(a1-2)Gal(b1-4)GlcNAc(b1-2)Man(a1-3)[Fuc(a1-2)Gal(b1-4)GlcNAc(b1-2)Man(a1-6)]Man(b1-4)GlcNAc(b1-4)[Fuc(a1-6)]GlcNAc
How it was run: as §1

[4] = biological target: Fuc(a1-2)Gal(b1-4)[Fuc(a1-3)]GlcNAc(b1-2)[Fuc(a1-2)Gal(b1-4)[Fuc(a1-3)]GlcNAc(b1-4)]Man(a1-3)[Fuc(a1-2)Gal(b1-4)[Fuc(a1-3)]GlcNAc(b1-2)Man(a1-6)]Man(b1-4)GlcNAc(b1-4)GlcNAc
How it was run: as §1

[5] = biological target: Fuc(a1-2)Gal6S(b1-3)GlcNAc
How it was run: as §1

[6] = biological target: Fuc(a1-2)[Gal(a1-3)]Gal(b1-3)GlcNAc(b1-2)Man(a1-3)[Fuc(a1-2)[Gal(a1-3)]Gal(b1-3)GlcNAc(b1-2)Man(a1-6)]Man(b1-4)GlcNAc(b1-4)GlcNAc
How it was run: as §1

[7] = biological target: Gal(a1-3)Gal(b1-3)GlcNAc(b1-2)Man(a1-3)[Gal(a1-3)Gal(b1-3)GlcNAc(b1-2)Man(a1-6)]Man(b1-4)GlcNAc(b1-4)GlcNAc
How it was run: as §1

[8] = biological target: Gal(a1-3)Gal(b1-3)[Fuc(a1-4)]GlcNAc(b1-2)Man(a1-3)[Gal(a1-3)Gal(b1-3)[Fuc(a1-4)]GlcNAc(b1-2)Man(a1-6)]Man(b1-4)GlcNAc(b1-4)GlcNAc
How it was run: as §1

Gal(a1-3)Gal(b1-4)Glc = biological target: Gal(a1-3)Gal(b1-4)Glc
How it was run: as §1

Gal(a1-6)Glc = biological target: Gal(a1-6)Glc
How it was run: as §1

Gal(b1-3)GlcNAc = biological target: Gal(b1-3)GlcNAc
How it was run: as §1

[9] = biological target: Gal(b1-3)GlcNAc(b1-3)Gal(b1-4)[Fuc(a1-3)]GlcNAc
How it was run: as §1

[10] = biological target: Gal(b1-3)GlcNAc(b1-3)GalNAc
How it was run: as §1

[11] = biological target: Gal(b1-3)[Fuc(a1-4)]GlcNAc(b1-2)Man
How it was run: as §1

[12] = biological target: Gal(b1-3)[Fuc(a1-4)]GlcNAc(b1-3)Gal(b1-3)[Fuc(a1-4)]GlcNAc
How it was run: as §1

[13] = biological target: Gal(b1-4)GlcNAc(a1-6)Gal(b1-4)GlcNAc
How it was run: as §1

[14] = biological target: Gal(b1-4)GlcNAc(b1-2)Man(a1-3)[GlcNAc(b1-2)Man(a1-6)]Man(b1-4)GlcNAc(b1-4)GlcNAc
How it was run: as §1

[15] = biological target: Gal(b1-4)GlcNAc(b1-2)[Gal(b1-4)GlcNAc(b1-4)]Man(a1-3)[GlcNAc(b1-4)][Gal(b1-4)GlcNAc(b1-2)Man(a1-6)]Man(b1-4)GlcNAc(b1-4)GlcNAc
How it was run: as §1

[16] = biological target: Gal(b1-4)GlcNAc(b1-3)Gal(b1-4)GlcNAc(b1-2)[Gal(b1-4)GlcNAc(b1-3)Gal(b1-4)GlcNAc(b1-6)]Man(a1-6)[Gal(b1-4)GlcNAc(b1-3)Gal(b1-4)GlcNAc(b1-2)Man(a1-3)]Man(b1-4)GlcNAc(b1-4)GlcNAc
How it was run: as §1

[17] = biological target: Gal(b1-4)GlcNAc(b1-3)Gal(b1-4)GlcNAc(b1-3)Gal(b1-4)GlcNAc(b1-3)Gal(b1-4)GlcNAc(b1-3)Gal(b1-4)GlcNAc(b1-3)Gal(b1-4)GlcNAc(b1-2)Man(a1-3)[Gal(b1-4)GlcNAc(b1-3)Gal(b1-4)GlcNAc(b1-3)Gal(b1-4)GlcNAc(b1-3)Gal(b1-4)GlcNAc(b1-3)Gal(b1-4)GlcNAc(b1-3)Gal(b1-4)GlcNAc(b1-2)Man(a1-6)]Man(b1-4)GlcNAc(b1-4)GlcNAc
How it was run: as §1

Gal6S(b1-4)GlcNAc = biological target: Gal6S(b1-4)GlcNAc
How it was run: as §1

[18] = biological target: GalNAc(b1-3)Gal(a1-6)Gal(b1-4)Glc
How it was run: as §1

[19] = biological target: GalNAc(b1-4)GlcNAc(b1-2)Man
How it was run: as §1

[20] = biological target: GlcNAc(a1-3)Gal(b1-4)GlcNAc
How it was run: as §1

[21] = biological target: GlcNAc(a1-6)Gal(b1-4)GlcNAc
How it was run: as §1

[22] = biological target: GlcNAc(b1-3)Gal(b1-4)GlcNAc(b1-2)Man(a1-3)[GlcNAc(b1-3)Gal(b1-4)GlcNAc(b1-2)Man(a1-6)]Man(b1-4)GlcNAc(b1-4)[Fuc(a1-6)]GlcNAc
How it was run: as §1

[23] = biological target: GlcNAc(b1-3)Gal(b1-4)GlcNAc(b1-2)[GlcNAc(b1-3)Gal(b1-4)GlcNAc(b1-6)]Man(a1-6)[GlcNAc(b1-3)Gal(b1-4)GlcNAc(b1-2)Man(a1-3)]Man(b1-4)GlcNAc(b1-4)GlcNAc
How it was run: as §1

[24] = biological target: GlcNAc(b1-3)Gal(b1-4)GlcNAc(b1-3)Gal(b1-4)GlcNAc(b1-3)GalNAc
How it was run: as §1

GlcNAc(b1-3)Man = biological target: GlcNAc(b1-3)Man
How it was run: as §1

Kdn(a2-3)Gal(b1-4)GlcNAc = biological target: Kdn(a2-3)Gal(b1-4)GlcNAc
How it was run: as §1

Kdn(a2-6)Gal(b1-4)GlcNAc = biological target: Kdn(a2-6)Gal(b1-4)GlcNAc
How it was run: as §1

[25] = biological target: Neu5Ac(a2-3)Gal(b1-3)GalNAc
How it was run: as §1

[26] = biological target: Neu5Ac(a2-3)Gal(b1-3)GlcNAc(b1-2)Man(a1-3)[Neu5Ac(a2-3)Gal(b1-3)GlcNAc(b1-2)Man(a1-6)]Man(b1-4)GlcNAc(b1-4)GlcNAc
How it was run: as §1

[27] = biological target: Neu5Ac(a2-3)Gal(b1-4)GlcNAc(b1-3)Gal(b1-4)GlcNAc(b1-3)Gal(b1-4)GlcNAc(b1-2)Man(a1-3)[Neu5Ac(a2-3)Gal(b1-4)GlcNAc(b1-3)Gal(b1-4)GlcNAc(b1-3)Gal(b1-4)GlcNAc(b1-2)Man(a1-6)]GalNAc
How it was run: as §1

[28] = biological target: Neu5Ac(a2-3)Gal(b1-4)GlcNAc(b1-3)[Neu5Ac(a2-3)Gal(b1-4)GlcNAc(b1-6)]GalNAc
How it was run: as §1

[29] = biological target: Neu5Ac(a2-6)Gal(b1-4)GlcNAc(b1-3)Gal(b1-4)GlcNAc(b1-6)[Gal(b1-3)]GalNAc
How it was run: as §1

[30] = biological target: Neu5Ac(a2-6)Gal(b1-4)GlcNAc(b1-3)[Neu5Ac(a2-6)Gal(b1-4)GlcNAc(b1-6)]GalNAc
How it was run: as §1

[31] = biological target: Neu5Ac9Ac(a2-3)Gal(b1-4)GlcNAc
How it was run: as §1

[32] = biological target: Neu5Gc(a2-3)Gal(b1-3)GlcNAc
How it was run: as §1

B1: HPL (Tachypleus tridentatus) (protein)
chain: MEDDCTCVTDRSLEGKLMKHPSTPAVYQILDGCRRLVPNPPTYNNIYKNWECIQSNILEKLLCKCDSLSNGAELIKGSGDTVYLLSNGVKRPIADPETFNGFCFDWNKIKTYSDIVINSLSTGPIIIIKHHHHHH
B1 was tested. Which “glycan array binding signal (z-score)” value (Fuc(a1-2)Gal) did it give?
Its value is -0.153.

And the “glycan array binding signal (z-score)” value [1]?
The value was 4.15.

What about the “glycan array binding signal (z-score)” value [2] of the same binder?
Its value is -0.343.

What about the “glycan array binding signal (z-score)” value [3] of the same binder?
Its value is 3.19.

And the “glycan array binding signal (z-score)” value [4]?
The value was 2.19.

And the “glycan array binding signal (z-score)” value [5]?
The value was 0.027.

What about the “glycan array binding signal (z-score)” value [6] of the same binder?
Its value is -0.163.

And the “glycan array binding signal (z-score)” value [7]?
Its value is 3.2.

And the “glycan array binding signal (z-score)” value [8]?
The value was 2.31.

And the “glycan array binding signal (z-score)” value (Gal(a1-3)Gal(b1-4)Glc)?
Its value is 0.05.

And the “glycan array binding signal (z-score)” value (Gal(a1-6)Glc)?
The value was 1.55.

What about the “glycan array binding signal (z-score)” value (Gal(b1-3)GlcNAc) of the same binder?
The value was -0.177.

What about the “glycan array binding signal (z-score)” value [9] of the same binder?
Its value is -0.309.

And the “glycan array binding signal (z-score)” value [10]?
Its value is -0.36.

What about the “glycan array binding signal (z-score)” value [11] of the same binder?
Its value is 1.71.

What about the “glycan array binding signal (z-score)” value [12] of the same binder?
The value was -0.131.

And the “glycan array binding signal (z-score)” value [13]?
The value was -0.342.

What about the “glycan array binding signal (z-score)” value [14] of the same binder?
The value was -0.178.

And the “glycan array binding signal (z-score)” value [15]?
Its value is 5.11.

And the “glycan array binding signal (z-score)” value [16]?
The value was 2.19.

And the “glycan array binding signal (z-score)” value [17]?
Its value is -0.206.

What about the “glycan array binding signal (z-score)” value (Gal6S(b1-4)GlcNAc) of the same binder?
Its value is -0.335.

And the “glycan array binding signal (z-score)” value [18]?
The value was -0.402.

What about the “glycan array binding signal (z-score)” value [19] of the same binder?
The value was -0.379.

What about the “glycan array binding signal (z-score)” value [20] of the same binder?
Its value is -0.255.

What about the “glycan array binding signal (z-score)” value [21] of the same binder?
The value was -0.429.

And the “glycan array binding signal (z-score)” value [22]?
The value was 0.104.

What about the “glycan array binding signal (z-score)” value [23] of the same binder?
Its value is 0.395.

And the “glycan array binding signal (z-score)” value [24]?
Its value is -0.251.

And the “glycan array binding signal (z-score)” value (GlcNAc(b1-3)Man)?
Its value is 0.24.

And the “glycan array binding signal (z-score)” value (Kdn(a2-3)Gal(b1-4)GlcNAc)?
Its value is -0.185.

And the “glycan array binding signal (z-score)” value (Kdn(a2-6)Gal(b1-4)GlcNAc)?
The value was -0.279.

And the “glycan array binding signal (z-score)” value [25]?
The value was -0.291.

And the “glycan array binding signal (z-score)” value [26]?
The value was 2.02.

And the “glycan array binding signal (z-score)” value [27]?
The value was 1.54.

What about the “glycan array binding signal (z-score)” value [28] of the same binder?
Its value is -0.093.

And the “glycan array binding signal (z-score)” value [29]?
The value was -0.132.

And the “glycan array binding signal (z-score)” value [30]?
Its value is 0.127.

What about the “glycan array binding signal (z-score)” value [31] of the same binder?
Its value is -0.231.

And the “glycan array binding signal (z-score)” value [32]?
Its value is -0.215.
